Compound activity from PubChem BioAssay.
Sm TGR block: S. mansoni TGR enzyme inhibition; Q962Y6; purified TGR, DTNB reduction, TNB absorbance 405 nm; Potency, µM (top dose mostly 114 µM), inactives show at the top dose activity change, negative = inhibition, actives largely listed as inhibitors; 360,000 tested, 3% active; AID 485364; active = well fitted inhibition curve with a large enough effect; inconclusive = small, poorly fitted or top-dose-only effect; inactive = no such curve, though single readings can be large or run the other way; also: potency is read from the fitted curve at half-maximal effect; % is scaled to controls: 0 for no effect and ±100 for the full control effect; nearly all actives have a fitted effect of over 60% in size
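Kinetic colorimetric format: TGR-catalysed, NADPH-driven DTNB reduction monitored via TNB absorbance. Enzyme dispensed at 20 nM; compound exposure 15 min at room temperature before reaction start.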
SARS PLpro yeast-1: blocks SARS-CoV papain-like protease in a yeast assay; S. cerevisiae expressing SARS-CoV PLpro, growth rescue; Potency, µM (top dose mostly 32.9 µM), inactives show at the highest dose activity, positive = growth rescue, most hits filed as activators; 330,000 tested, 0.19% active; AID 485353; calls by dose curve; also: potency is read from the fitted curve at half-maximal effect; 0% is about no effect; nearly all actives have a fitted effect of over 55% in size
SARS PLpro yeast-2: Validates SARS-CoV PLpro inhibitor hits in yeast. 1,000 tested, 19% active. calls only. shares compounds with SARS PLpro yeast-1. AID 652038. yeast expressing SARS-CoV PLpro, growth phenotype rescue; call rule not given here
The depositor's hits bear a star; i = inactive; ? = inconclusive; . = no result given; + = active, no number; ! = not confirmed by another sample. Sampled rows, rich in hits. Any-hit rate of the full collection: about 3%.

SMILES	Sm TGR block	SARS PLpro yeast-1	SARS PLpro yeast-2
COc1cc(C(=O)NC(c2ccc(Cl)cc2)c2cc(Cl)c3cccnc3c2O)cc(OC)c1OC (centres undefined)	6%	.	.
CCOC(=O)N1CCN(S(=O)(=O)c2ccc(C(=O)NNc3nc4c(C)cccc4s3)cc2)CC1	-9%	7.9µM*	+
CCCC(=O)Nc1cccc(-c2nc3cc(C)c(C)cc3o2)c1C	0%	.	.
CCCCn1c(N)c(N(CCOC)C(=O)c2cc(S(=O)(=O)N3CCCCC3)ccc2C)c(=O)[nH]c1=O	0%	.	.
O=[N+]([O-])c1ccc(Oc2cccc3cccnc23)c([N+](=O)[O-])c1	1%	.	i
COc1ccc(Cn2c(=O)n(Cc3ccco3)c(=O)c3oc4ccccc4c32)cc1	-7%	.	.
CN1CC(=O)Nc2cc(C(=O)O)ccc21	-16%	.	.
CCCNC(=O)N1[C@H](c2ccc(C)s2)[C@@H](C)C(=O)[C@@H](C)[C@@H]1c1ccc(C)s1	-1%	.	.
CCc1nnc2c(N3CCN(c4cc(Cl)ccc4C)CC3)nc3ccccc3n12	0%	.	.
CCC(=O)NC(c1cccs1)c1cc([N+](=O)[O-])c2cccnc2c1O (centres undefined)	-19%	?	i
Cc1ccc(C)c(N2CCN(C(=O)c3cnn(C(C)(C)C)c3C3CCN(C(=O)OC(C)(C)C)CC3)CC2)c1	-2%	.	.
COc1ccccc1NCc1cccn1-c1nnc(N2CCOCC2)s1	-8%	.	.
Cc1ccc(-c2noc(CCC(=O)NCc3ccco3)n2)cc1	?	-1%	.
NC(=S)N/N=C\c1ccccc1OCc1ccccc1	-5%	11µM*	+
O=C(N/N=C\c1cccc([N+](=O)[O-])c1O)C1COc2ccccc2O1 (centres undefined)	-1%	13µM*	i
Nc1c(Cl)cc(-c2[nH]c3cc(C(=O)NCCO)ccc3c(=O)c2O)cc1Cl	-10%	?	+
Cc1ccc(NC(=O)Nc2nnc(SCC(=O)N3CCC(C)CC3)s2)cc1	15%	.	.
CCNc1oc(-c2ccc(OC)cc2)nc1S(=O)(=O)c1ccc(Br)cc1	-29%	-4%	.
O=C(CSc1nnc(-c2ccccc2)n1Cc1ccccc1)NNC(=O)c1ccccc1O	0%	5µM*	i
COc1ccc(CCNC(=O)CCc2c(C)c3cc4c(C)c(C)oc4cc3oc2=O)cc1OC	-4%	.	.
Cc1ccc(-n2c(O)c(/C=N/NC(=O)C3COc4ccccc4O3)c3ccccc3c2=O)cc1 (centres undefined)	-5%	?	?
CN(C)S(=O)(=O)c1ccc2c(c1)N(CC(=O)NCc1ccc(F)cc1)C(=O)CS2	10%	.	.
COc1ccc(-c2cc(=O)oc3c4c(ccc23)OCN(Cc2ccccc2)C4)cc1	10%	.	.
Cc1ccc(-c2cn3nc(N4CCCC(C(=O)NCc5ccccc5F)C4)sc3n2)cc1 (centres undefined)	-1%	.	.
O=C(CCl)Nc1ccc(Oc2cnc3ccccc3n2)cc1	-27%	10µM*	+
SMILES	Sm TGR block	SARS PLpro yeast-1	SARS PLpro yeast-2
CC(C)Oc1ccc(CNC(=O)C2CCN(c3nc4ccccc4nc3C(F)(F)F)CC2)cc1	3%	.	.
COc1ccccc1N1CCN(S(=O)(=O)c2ccc(F)c(C(=O)Nc3ccc(C)c(F)c3)c2)CC1	4%	.	.
CCN(CC)c1ccc(S(=O)(=O)N2CCOCC2)cc1NC(=O)C1CC1	-13%	-1%	.
COc1ccc(NC(=O)C(=O)NNC(=O)c2cccs2)c(OC)c1	-24%	?	i
Cc1cccc(-n2c(CNC(=O)c3cccc(F)c3)nnc2SCC(=O)Nc2ccccc2F)c1	11%	.	.
COc1ccc(NC(=O)/C=C/c2cccc(F)c2)cn1	-1%	-10%	.
CCOc1ccc(C(C)=O)cc1CSc1nnnn1-c1ccc(O)cc1	?	-5%	.
Cc1c(-c2ccc(Cl)cc2)c(=O)oc2c(CN3CCOCC3)c(O)ccc12	2%	.	.
CCCCNC(=O)CCCCCNS(=O)(=O)c1ccc(OC)cc1	-26%	?	i
O=C1C=C(Nc2ccccc2C(=O)O)c2ccccc2C1=O	?	-11%	.
COCCCNC(=O)/C(C#N)=C/c1c(N2CCN(c3cccc(Cl)c3)CC2)nc2c(C)cccn2c1=O	5%	-3%	.
Cc1ccc(C)c(/C=C/C(=O)c2ccccc(=O)c2O)c1	13µM*	3.5µM*	i
O=C(COc1ccccc1[N+](=O)[O-])N(Cc1ccco1)c1ccccn1	-3%	.	.
Cc1ccc(C(C)C)c(OCC(=O)Nc2c(C(=O)c3ccc(F)cc3)oc3ccccc23)c1	-2%	.	.
COc1ccc(C(=O)CC(=O)C(=O)Nc2cc(Cl)c(OC)cc2OC)cc1	-2%	?	+
O=C(/C=C/c1ccccc1Cl)c1ccccc(=O)c1O	4.5µM*	?	+
COc1cc(OC)cc(-c2nc3ccccc3c(=O)n2OC(=O)c2ccccc2C)c1	7%	?	+
CN1C(=O)/C(=C2/C=CC=CN2C)OC1=S	-31%	?	?
Cn1c(=O)c2c(nc(SCc3nc(N)nc(N4CCCCC4)n3)n2C)n(C)c1=O	5%	?	i
